{"source": "the supplement of paper PMC4022240", "note": "± gives the standard deviation."}
{"target": "T1, HaloTag-ATRX ADD domain (163-292)", "T1 chain": "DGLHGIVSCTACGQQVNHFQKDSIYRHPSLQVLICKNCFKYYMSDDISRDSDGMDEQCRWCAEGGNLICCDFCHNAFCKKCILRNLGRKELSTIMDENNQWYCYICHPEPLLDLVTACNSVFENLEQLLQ", "experiment": "peptide microarray binding signal (635 nm), min-max normalized on array (fraction of array maximum); higher = stronger binding", "details": "peptide region: Unmod H2A variant; binder concentration: 50 nM", "in_short": "(§1)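 Histone 13-mer peptide–cellulose conjugates were printed in triplicate on nitrocellulose with a Cy3 tracer, then blocked overnight at 4°C. Arrays were probed for 1 h at 4°C with biotin-labelled HaloTag reader fusions (10 nM to 1 μM) plus streptavidin-Alexa Fluor 647, or with rabbit histone antibodies (1:10,000 to 1:2,000) plus anti-rabbit Alexa 647. An Axon GenePix 4000B scanned 635 nm for signal and 532 nm for misprints. Binding signal is the triplicate-spot mean intensity, min-max scaled per library.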"}
{"binder": "GAGAPVYMAAVLE", "note": "[Unmod H2A variant G A G A P V Y M A A V L E]", "peptide microarray binding signal": "0.0137 ± 0.00082"}
{"binder": "LAAVLEYLTAEIL", "note": "[Unmod H2A variant L A A V L E Y L T A E I L]", "peptide microarray binding signal": "0.0089 ± 0.00038"}
{"binder": "GAGAPVYLAAVLE", "note": "[Unmod H2A variant G A G A P V Y L A A V L E]", "peptide microarray binding signal": "0.0133 ± 0.00042"}
{"binder": "GNAARDNKKTRII", "note": "[Unmod H2A variant G N A A R D N K K T R I I]", "peptide microarray binding signal": "0.0155 ± 0.0014"}
{"binder": "GNASRDNKKTRII", "note": "[Unmod H2A variant G N A S R D N K K T R I I]", "peptide microarray binding signal": "0.0142 ± 0.00075"}
{"target": "T1, HaloTag-ATRX ADD domain (163-292)", "experiment": "peptide microarray binding signal (635 nm), min-max normalized on array (fraction of array maximum); higher = stronger binding", "details": "peptide region: Unmod H2A variant; binder concentration: 500 nM", "in_short": "as §1"}
{"binder": "GAGAPVYMAAVLE", "note": "[Unmod H2A variant G A G A P V Y M A A V L E]", "peptide microarray binding signal": "0.0173 ± 0.0023"}
{"binder": "LAAVLEYLTAEIL", "note": "[Unmod H2A variant L A A V L E Y L T A E I L]", "peptide microarray binding signal": "0.00462 ± 0.00017"}
{"binder": "GAGAPVYLAAVLE", "note": "[Unmod H2A variant G A G A P V Y L A A V L E]", "peptide microarray binding signal": "0.00505 ± 0.0014"}
{"binder": "GNAARDNKKTRII", "note": "[Unmod H2A variant G N A A R D N K K T R I I]", "peptide microarray binding signal": "0.0214 ± 0.0004"}
{"binder": "GNASRDNKKTRII", "note": "[Unmod H2A variant G N A S R D N K K T R I I]", "peptide microarray binding signal": "0.00895 ± 0.0037"}
{"target": "HaloTag-ING2 PHD (mouse Ing2 200-280)", "experiment": "peptide microarray binding signal (635 nm), min-max normalized on array (fraction of array maximum); higher = stronger binding", "details": "peptide region: Unmod H2A variant; binder concentration: 10 nM", "in_short": "as §1"}
{"binder": "GAGAPVYMAAVLE", "note": "[Unmod H2A variant G A G A P V Y M A A V L E]", "peptide microarray binding signal": "0.0083 ± 0.0011"}
{"binder": "LAAVLEYLTAEIL", "note": "[Unmod H2A variant L A A V L E Y L T A E I L]", "peptide microarray binding signal": "0.00215 ± 4.5e-05"}
{"binder": "GAGAPVYLAAVLE", "note": "[Unmod H2A variant G A G A P V Y L A A V L E]", "peptide microarray binding signal": "0.0031 ± 0.00049"}
{"binder": "GNAARDNKKTRII", "note": "[Unmod H2A variant G N A A R D N K K T R I I]", "peptide microarray binding signal": "0.003223 ± 1.8e-05"}
{"binder": "GNASRDNKKTRII", "note": "[Unmod H2A variant G N A S R D N K K T R I I]", "peptide microarray binding signal": "0.0031 ± 0.00011"}
{"target": "HaloTag-ING2 PHD (mouse Ing2 200-280)", "experiment": "peptide microarray binding signal (635 nm), min-max normalized on array (fraction of array maximum); higher = stronger binding", "details": "peptide region: Unmod H2A variant; binder concentration: 100 nM", "in_short": "as §1"}
{"binder": "GAGAPVYMAAVLE", "note": "[Unmod H2A variant G A G A P V Y M A A V L E]", "peptide microarray binding signal": "0.0205 ± 0.0014"}
{"binder": "LAAVLEYLTAEIL", "note": "[Unmod H2A variant L A A V L E Y L T A E I L]", "peptide microarray binding signal": "0.00184 ± 0.00015"}
{"binder": "GAGAPVYLAAVLE", "note": "[Unmod H2A variant G A G A P V Y L A A V L E]", "peptide microarray binding signal": "0.0137 ± 0.00099"}
{"binder": "GNAARDNKKTRII", "note": "[Unmod H2A variant G N A A R D N K K T R I I]", "peptide microarray binding signal": "0.0051 ± 0.00053"}
{"binder": "GNASRDNKKTRII", "note": "[Unmod H2A variant G N A S R D N K K T R I I]", "peptide microarray binding signal": "0.00673 ± 0.00046"}
{"target": "anti-H3K4me3 antibody ab8580", "experiment": "peptide microarray binding signal (635 nm), min-max normalized on array (fraction of array maximum); higher = stronger binding", "details": "peptide region: Unmod H2A variant; binder concentration: 1:2,000 dilution", "in_short": "as §1"}
{"binder": "GAGAPVYMAAVLE", "note": "[Unmod H2A variant G A G A P V Y M A A V L E]", "peptide microarray binding signal": "0.00425 ± 0.00061"}
{"binder": "LAAVLEYLTAEIL", "note": "[Unmod H2A variant L A A V L E Y L T A E I L]", "peptide microarray binding signal": "0.00238 ± 0.0001"}
{"binder": "GAGAPVYLAAVLE", "note": "[Unmod H2A variant G A G A P V Y L A A V L E]", "peptide microarray binding signal": "0.000189 ± 8.9e-06"}
{"binder": "GNAARDNKKTRII", "note": "[Unmod H2A variant G N A A R D N K K T R I I]", "peptide microarray binding signal": "0.00162 ± 0.0002"}
{"binder": "GNASRDNKKTRII", "note": "[Unmod H2A variant G N A S R D N K K T R I I]", "peptide microarray binding signal": "0.000396 ± 2.5e-05"}
{"target": "anti-H3K4me3 antibody ab8580", "experiment": "peptide microarray binding signal (635 nm), min-max normalized on array (fraction of array maximum); higher = stronger binding", "details": "peptide region: Unmod H2A variant; binder concentration: 1:10,000 dilution", "in_short": "as §1"}
{"binder": "GAGAPVYMAAVLE", "note": "[Unmod H2A variant G A G A P V Y M A A V L E]", "peptide microarray binding signal": "0.0016 ± 0.00012"}
{"binder": "LAAVLEYLTAEIL", "note": "[Unmod H2A variant L A A V L E Y L T A E I L]", "peptide microarray binding signal": "0.000913 ± 1.6e-05"}
{"binder": "GAGAPVYLAAVLE", "note": "[Unmod H2A variant G A G A P V Y L A A V L E]", "peptide microarray binding signal": "0.0016 ± 2.7e-05"}
{"binder": "GNAARDNKKTRII", "note": "[Unmod H2A variant G N A A R D N K K T R I I]", "peptide microarray binding signal": "0.000799 ± 8.3e-06"}
{"binder": "GNASRDNKKTRII", "note": "[Unmod H2A variant G N A S R D N K K T R I I]", "peptide microarray binding signal": "0.0012 ± 4.3e-05"}
{"target": "anti-H3K9me3 antibody ab8898", "experiment": "peptide microarray binding signal (635 nm), min-max normalized on array (fraction of array maximum); higher = stronger binding", "details": "peptide region: Unmod H2A variant; binder concentration: 1:2,000 dilution", "in_short": "as §1"}
{"binder": "GAGAPVYMAAVLE", "note": "[Unmod H2A variant G A G A P V Y M A A V L E]", "peptide microarray binding signal": "0.000846 ± 4.3e-05"}
{"binder": "LAAVLEYLTAEIL", "note": "[Unmod H2A variant L A A V L E Y L T A E I L]", "peptide microarray binding signal": "0.0003775 ± 3.7e-06"}
{"binder": "GAGAPVYLAAVLE", "note": "[Unmod H2A variant G A G A P V Y L A A V L E]", "peptide microarray binding signal": "0.000423 ± 1.1e-05"}
{"binder": "GNAARDNKKTRII", "note": "[Unmod H2A variant G N A A R D N K K T R I I]", "peptide microarray binding signal": "0.000362 ± 6.3e-06"}
{"binder": "GNASRDNKKTRII", "note": "[Unmod H2A variant G N A S R D N K K T R I I]", "peptide microarray binding signal": "0.000272 ± 4.9e-06"}
{"target": "anti-H3K9me3 antibody ab8898", "experiment": "peptide microarray binding signal (635 nm), min-max normalized on array (fraction of array maximum); higher = stronger binding", "details": "peptide region: Unmod H2A variant; binder concentration: 1:10,000 dilution", "in_short": "as §1"}
{"binder": "GAGAPVYMAAVLE", "note": "[Unmod H2A variant G A G A P V Y M A A V L E]", "peptide microarray binding signal": "0.00144 ± 3.7e-05"}
{"binder": "LAAVLEYLTAEIL", "note": "[Unmod H2A variant L A A V L E Y L T A E I L]", "peptide microarray binding signal": "0.00075 ± 7.9e-06"}
{"binder": "GAGAPVYLAAVLE", "note": "[Unmod H2A variant G A G A P V Y L A A V L E]", "peptide microarray binding signal": "0.00104 ± 2.8e-05"}
{"binder": "GNAARDNKKTRII", "note": "[Unmod H2A variant G N A A R D N K K T R I I]", "peptide microarray binding signal": "0.000577 ± 6.2e-06"}
{"binder": "GNASRDNKKTRII", "note": "[Unmod H2A variant G N A S R D N K K T R I I]", "peptide microarray binding signal": "0.00075 ± 7.9e-06"}
